According to PubChem BioAssay (Tox21):
Inconclusive results are not listed. Activity calls are given as the source filed them. Unless noted, calls come from the whole dose curve; as a rule, active = well fitted curve in the direction sought with a large enough effect in the repeat runs; inconclusive = weak or mixed curves; inactive = no such curve, though single readings can be large; an effect the other way counts as inactive or inconclusive.

Columns and labels:
[1] = qHTS assay to identify small molecule agonists of the estrogen related receptor signaling pathway with the pleiotropic PPARgamma coactivator (PGC) (AID 1224823)
In short: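 Compounds dissolved in DMSO are added by pin tool to PGC/ERR cells that have settled for 6 h, and incubation continues 18 h at 37 C. Reporter output is measured as One-Glo luminescence.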

[2] = molecular target: Luciferin 4-monooxygenase (Photinus pyralis) (UniProt P08659); test: qHTS assay to identify small molecule inhibitors of firefly luciferase (AID 1224835); note: nearly all actives have a fitted effect of over 25% in size; note: potency is the fitted concentration of half-maximal effect
Sequence of Luciferin 4-monooxygenase (Photinus pyralis) (P08659 whole entry, looked up): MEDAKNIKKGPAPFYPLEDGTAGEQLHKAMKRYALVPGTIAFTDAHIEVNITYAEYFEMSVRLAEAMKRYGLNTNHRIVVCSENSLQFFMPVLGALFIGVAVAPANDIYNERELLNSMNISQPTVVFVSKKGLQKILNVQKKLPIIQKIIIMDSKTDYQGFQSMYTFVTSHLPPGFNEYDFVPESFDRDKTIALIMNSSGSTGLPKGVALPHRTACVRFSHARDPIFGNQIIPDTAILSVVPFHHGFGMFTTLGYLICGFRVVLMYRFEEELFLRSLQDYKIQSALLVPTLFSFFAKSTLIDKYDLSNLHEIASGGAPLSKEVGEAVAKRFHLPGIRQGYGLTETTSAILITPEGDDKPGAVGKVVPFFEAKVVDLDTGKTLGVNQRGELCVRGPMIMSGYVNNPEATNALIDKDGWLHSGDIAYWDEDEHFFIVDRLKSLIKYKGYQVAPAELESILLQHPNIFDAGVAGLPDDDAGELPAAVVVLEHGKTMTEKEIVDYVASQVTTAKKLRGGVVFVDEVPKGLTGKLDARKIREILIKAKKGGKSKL
In short: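 Inhibition of purified Photinus luciferase is measured by luminescence. Substrate levels (D-luciferin, ATP) sit at their KM values. Each compound is tested in a concentration series.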

[3] = qHTS assay to identify small molecule agonists of the constitutive androstane receptor (CAR) signaling pathway - cell viability counter screen (AID 1224836); note: nearly all actives have a fitted effect of over 45% in size
In short: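 HepG2 cells stably carrying hCAR and a CYP2B6-2.2kb reporter were plated 4 h, then given compounds at 15 concentrations plus PK11195 (final 0.75 uM). After 23 h at 37 C, viability was read by CellTiter-Fluor fluorescence.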

[4] = qHTS assay to identify small molecule antagonists of the constitutive androstane receptor (CAR) signaling pathway - cell viability counter screen (AID 1224837); note: nearly all actives have a fitted effect of over 45% in size
In short: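 CITCO at 50 nM final was added alongside compounds (15 concentrations) to double-stable hCAR/CYP2B6-2.2kb HepG2 cells. Following 23 hr at 37 C, cell viability was quantified by CellTiter-Fluor fluorescence intensity.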

[5] = molecular target: Nuclear receptor subfamily 1 group I member 3 (Homo sapiens) (UniProt Q14994); test: qHTS assay to identify small molecule agonists of the constitutive androstane receptor (CAR) signaling pathway (AID 1224839); note: nearly all actives have a fitted effect of over 15% in size; note: potency is the fitted concentration of half-maximal effect
Sequence of Nuclear receptor subfamily 1 group I member 3 (Homo sapiens) (Q14994 whole entry, looked up): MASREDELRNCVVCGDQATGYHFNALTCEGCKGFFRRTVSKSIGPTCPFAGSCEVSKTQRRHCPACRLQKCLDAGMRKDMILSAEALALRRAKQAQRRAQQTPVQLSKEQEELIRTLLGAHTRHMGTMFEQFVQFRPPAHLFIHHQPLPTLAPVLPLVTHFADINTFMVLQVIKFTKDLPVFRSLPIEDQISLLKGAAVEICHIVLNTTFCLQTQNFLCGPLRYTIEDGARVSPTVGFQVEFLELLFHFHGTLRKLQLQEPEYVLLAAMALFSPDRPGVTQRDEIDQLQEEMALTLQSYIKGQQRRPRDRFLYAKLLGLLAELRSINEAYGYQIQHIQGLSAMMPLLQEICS
In short: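 HepG2 cells stably expressing hCAR and a CYP2B6-2.2kb luciferase reporter were treated with compounds at 15 concentrations plus 0.75 uM PK11195 (final) for 24 h at 37 C; luminescence was read after ONE-Glo addition.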

[6] = qHTS assay to identify small molecule antagonists of the estrogen related receptor signaling pathway with the pleiotropic PPARgamma coactivator (PGC) from Tox21 10K library - cell viability counter screen (AID 1224840; active = well fitted cell-killing curve with a large enough effect in the repeat runs, not every such curve was filed as active; note: nearly all actives have a fitted effect of over 40% in size)
In short: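 Readout: fluorescence intensity from CellTiter-Fluor after 30 min at 37 C/5% CO2. Preceded by 17.5 h treatment of PGC/ERR cells with DMSO-dissolved compounds, added 6 h post-seeding.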

[7] = qHTS assay to identify small molecule antagonists of the estrogen related receptor signaling pathway with the pleiotropic PPARgamma coactivator (PGC) from Tox21 10K library (AID 1224841; call rule not given here; note: actives are mostly falling curves and most rising ones were filed inactive; nearly all actives have a fitted effect of over 50% in size)
In short: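 One-Glo luminescence, measured after half an hour at room temperature, quantified reporter output of PGC/ERR cells. These had been plated at 2,000 per well, incubated 6 h, dosed with compounds in DMSO, then kept 18 h at 37 C.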

[8] = qHTS assay to identify small molecule agonists of the estrogen related receptor signaling pathway with the pleiotropic PPARgamma coactivator (PGC) from Tox21 10K library (AID 1224842); note: nearly all actives have a fitted effect of over 15% in size
In short: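 Luminescence from One-Glo (30 min, room temperature) measured after PGC/ERR cells had 18 h at 37 C with pinned compound (23 nL in DMSO). Cells had been seeded at 2,000 per well and pre-incubated 6 h.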

[9] = molecular target: Thyrotropin receptor (Homo sapiens) (UniProt P16473); test: qHTS assay to identify small molecule agonists of the thyroid stimulating hormone receptor (TSHR) signaling pathway (AID 1224843; calls by dose curve; note: nearly all actives have a fitted effect of over 45% in size)
Sequence of Thyrotropin receptor (Homo sapiens) (P16473 whole entry, looked up): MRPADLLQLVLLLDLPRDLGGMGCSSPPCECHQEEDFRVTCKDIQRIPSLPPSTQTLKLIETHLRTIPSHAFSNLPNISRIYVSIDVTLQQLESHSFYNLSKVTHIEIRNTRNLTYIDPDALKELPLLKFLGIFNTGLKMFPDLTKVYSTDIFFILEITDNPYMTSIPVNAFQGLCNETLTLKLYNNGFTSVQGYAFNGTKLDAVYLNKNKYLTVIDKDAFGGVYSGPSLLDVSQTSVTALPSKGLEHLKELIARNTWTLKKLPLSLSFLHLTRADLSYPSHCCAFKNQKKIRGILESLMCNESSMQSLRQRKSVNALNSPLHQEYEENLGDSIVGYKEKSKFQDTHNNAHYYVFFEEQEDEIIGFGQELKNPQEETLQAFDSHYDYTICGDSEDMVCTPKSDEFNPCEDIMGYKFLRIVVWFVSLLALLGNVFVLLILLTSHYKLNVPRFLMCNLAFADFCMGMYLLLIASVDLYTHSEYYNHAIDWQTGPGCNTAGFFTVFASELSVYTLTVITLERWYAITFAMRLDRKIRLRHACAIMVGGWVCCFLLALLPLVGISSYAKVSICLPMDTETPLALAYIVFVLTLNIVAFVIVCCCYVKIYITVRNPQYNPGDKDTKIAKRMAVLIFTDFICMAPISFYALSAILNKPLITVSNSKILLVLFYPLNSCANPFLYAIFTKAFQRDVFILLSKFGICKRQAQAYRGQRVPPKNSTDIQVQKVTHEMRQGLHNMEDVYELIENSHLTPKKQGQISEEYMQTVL
In short: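 Agonist activity read as cAMP rise via d2/cryptate HTRF competition, 1 h room-temperature detection, in HEK293 cells expressing TSHR. Fifteen-point titrations, each run in triplicate, with a 30 min room-temperature incubation beforehand.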

[10] = qHTS assay to identify small molecule agonists of the hypoxia (HIF-1) signaling pathway - cell viability counter screen (AID 1224844; calls by dose curve; note: nearly all actives have a fitted effect of over 50% in size)
In short: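 In this counter screen, HRE-bla ME-180 cell viability after 17 hrs of compound exposure at 37C was read by CellTiter-Glo luminescence, multiplexed with the beta-lactamase reporter measurement.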

[11] = qHTS assay to identify small molecule agonists of H2AX (AID 1224845; active = well fitted activation curve with a large enough effect in the signal ratio in the repeat runs, not every such curve was filed as active; the % refers to the signal ratio)
In short: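 Phospho-H2AX Ser139 measured by HTRF (ex 320 nm; em 665 and 620 nm) after 24 hr antibody incubation. Compounds, 15 concentrations, 0.76% DMSO, were applied to CHO-K1 cells for 3hr at 37C before lysis.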

[12] = qHTS assay to identify small molecule agonists of the hypoxia (HIF-1) signaling pathway (AID 1224846; active = well fitted activation curve with a large enough effect in the signal ratio in the repeat runs, not every such curve was filed as active; the % refers to the signal ratio)
In short: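 ME-180 HRE-bla reporter cells; compounds in DMSO, 17 h at 37C; read-out beta-lactamase via CCF4-AM FRET.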

[13] = qHTS assay to identify small molecule agonists of H2AX - cell viability counter screen (AID 1224847; calls by dose curve; note: top concentration of the series differs between compounds; nearly all actives have a fitted effect of over 30% in size)
In short: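 Wild-type CHO-K1 cells (10% FBS medium) were plated overnight at 37C, exposed to compounds at 15 concentrations for 3 hr at 37C (0.76% DMSO final), and viability was read as CellTiter-Glo luminescence after 30 min at room temperature.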

[14] = qHTS assay to identify small molecule antagonists of the estrogen related receptor (ERR) signaling pathway from Tox21 library (AID 1224848); note: nearly all actives have a fitted effect of over 50% in size
In short: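 Luciferase luminescence (ONE-Glo, 30 min room temperature) was the read-out. Cells of the NTP-supplied ERR line, 2,000 per well, were given 6 h at 37 C before compound addition in DMSO and 18 h exposure at 37 C.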

[15] = qHTS assay to identify small molecule agonists of the estrogen related receptor (ERR) signaling pathway from Tox21 library (AID 1224849; calls by dose curve; note: nearly all actives have a fitted effect of over 15% in size); details: ERR reporter cell line, ONE-Glo luciferase, 18 h; at 92.4 µM (top of the series) unless noted
In short: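 Luciferase activity in ERR pathway reporter cells served as the agonist readout; exposure lasted 18 h at 37 C, with ONE-Glo detection after 30 min at room temperature.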

[16] = qHTS RealTime-Glo MT Cell Viability Assay in HepG2 cells - 24 hour (AID 1224867); note: nearly all actives have a fitted effect of over 50% in size
In short: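 Luminescence read-out: viable HepG2 cells reduce a prosubstrate to a NanoLuc substrate, giving a signal proportional to live cell number. Reads taken at 0, 8, 16, 24, 32 and 40 h of compound exposure at 37 C.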

[17] = qHTS RealTime-Glo MT Cell Viability Assay in HEK293 cells - 32 hour (AID 1224868)
In short: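 Nonlytic real-time viability readout: viable cells convert prosubstrate to NanoLuc substrate, giving luminescence proportional to live cell number. HEK293, 600 cells/well, compound added after 5 h, continuous culture at 37 C.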

[18] = A CellTox Green Cytotoxicity Assay to monitor cytotoxicity in HEK293 cells - 0 hour (AID 1224869); note: nearly all actives have a fitted effect of over 50% in size
In short: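 Real-time, in one plate: 600 HEK293 cells/well with dead-cell DNA dye, pinned compound after 5 h, 37 C incubation over 40 h; viable cells give no appreciable fluorescence.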

[19] = qHTS assay to identify small molecule antagonists of the estrogen related receptor (ERR) signaling pathway from Tox21 library - cell viability counter screen (AID 1224834); note: nearly all actives have a fitted effect of over 30% in size
In short: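 Counter screen run in ERR cells (2,000 cells/well): cells pre-incubated 6 h, then treated with compounds for 17.5 h at 37 C. Fluorescence was read 30 min after CellTiter-Fluor addition.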

[20] = molecular target: Nuclear receptor subfamily 1 group I member 3 (Homo sapiens) (UniProt Q14994); test: qHTS assay to identify small molecule antagonists of the constitutive androstane receptor (CAR) signaling pathway (AID 1224838); note: nearly all actives have a fitted effect of over 40% in size
In short: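 Inhibition of CITCO-driven (50 nM final) CYP2B6 reporter expression is measured in HepG2 cells stably carrying hCAR. Fifteen compound concentrations are applied for 24 h at 37 C, followed by luciferase luminescence.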
% is set by controls: 0 for no effect and ±100 for the full control effect.

O=C(NCCN1CCOCC1)c1ccc(Cl)cc1
inactive: outcome [1] | Potency [2] | Potency [3] | Potency [4] | Potency [5] | outcome [6] | Potency [7] | outcome [8] | Potency [9] | outcome [10] | outcome [11] | outcome [12] | Potency [13] | Potency [14] | activity change, positive = activation [15] 9.75% [at 42.5 µM] | outcome [16] | Potency [17] | outcome [18]

COC(=O)CCc1ccc(OCC(O)CNC(C)C)cc1 (configuration not stated)
inactive: Potency [19] | Potency [2] | Potency [3] | Potency [4] | outcome [20] | Potency [5] | outcome [6] | Potency [7] | outcome [8] | Potency [9] | outcome [10] | outcome [11] | outcome [12] | Potency [13] | Potency [14] | activity change, positive = activation [15] 8.83% [at 42.5 µM] | outcome [16] | Potency [17] | outcome [18]

CC(=O)CCCCn1c(=O)c2c(ncn2C)n(C)c1=O
inactive: outcome [1] | Potency [19] | Potency [2] | Potency [3] | Potency [4] | outcome [6] | Potency [7] | outcome [8] | Potency [9] | outcome [10] | outcome [11] | Potency [13] | Potency [14] | activity change, positive = activation [15] -5.11% [at 42.5 µM] | outcome [16] | Potency [17] | outcome [18]

CC(C)(C)OC(=O)c1ccc(O)cc1
inactive: Potency [19] | Potency [3] | Potency [4] | outcome [20] | outcome [6] | Potency [7] | outcome [8] | Potency [9] | outcome [10] | outcome [11] | Potency [13] | Potency [14] | outcome [16] | Potency [17] | outcome [18]
active: Potency [2] 39.9 µM | Potency [5] 24.3 µM

CCCCC(CC)COCCO (configuration not stated)
inactive: Potency [19] | Potency [2] | Potency [3] | Potency [4] | outcome [20] | Potency [5] | outcome [6] | Potency [7] | outcome [8] | Potency [9] | outcome [10] | outcome [11] | outcome [12] | Potency [13] | Potency [14] | activity change, positive = activation [15] 5.52% | outcome [16] | Potency [17] | outcome [18]

COC(=O)CCCCCCCC(=O)OC
inactive: Potency [19] | Potency [2] | Potency [3] | Potency [4] | outcome [20] | Potency [5] | outcome [6] | Potency [7] | outcome [8] | Potency [9] | outcome [10] | outcome [11] | outcome [12] | Potency [13] | Potency [14] | activity change, positive = activation [15] 1.98% | outcome [16] | Potency [17] | outcome [18]

O=C(CS(=O)Cc1ccco1)NC/C=C\COc1cc(CN2CCCCC2)ccn1 (configuration not stated)
inactive: Potency [19] | Potency [2] | Potency [3] | Potency [4] | outcome [20] | Potency [5] | outcome [6] | Potency [7] | outcome [8] | Potency [9] | outcome [10] | outcome [11] | outcome [12] | Potency [13] | Potency [14] | activity change, positive = activation [15] 7.25% [at 42.5 µM] | outcome [16] | Potency [17] | outcome [18]

CC(=O)c1sc(C)nc1C
inactive: Potency [19] | Potency [2] | Potency [3] | Potency [4] | outcome [20] | Potency [5] | outcome [6] | Potency [7] | outcome [8] | Potency [9] | outcome [10] | outcome [11] | outcome [12] | Potency [13] | Potency [14] | activity change, positive = activation [15] -11% | outcome [16] | Potency [17] | outcome [18]

NCCS
inactive: outcome [1] | Potency [19] | Potency [2] | Potency [3] | Potency [4] | outcome [6] | Potency [7] | outcome [8] | outcome [10] | outcome [11] | Potency [13] | Potency [14] | activity change, positive = activation [15] -2.88% [at 42.5 µM] | outcome [16] | Potency [17] | outcome [18]

CCCCCCCCOS(=O)(=O)O
inactive: Potency [19] | Potency [2] | Potency [3] | Potency [4] | outcome [20] | Potency [5] | outcome [6] | Potency [7] | outcome [8] | Potency [9] | outcome [10] | outcome [11] | outcome [12] | Potency [13] | Potency [14] | activity change, positive = activation [15] 6.25% | outcome [16] | Potency [17] | outcome [18]

CCC(C)NC(N)=O (configuration not stated)
inactive: Potency [19] | Potency [2] | Potency [3] | Potency [4] | outcome [20] | Potency [5] | outcome [6] | Potency [9] | outcome [10] | outcome [11] | Potency [13] | outcome [16] | Potency [17] | outcome [18]

CN(C)CCOCCO
inactive: Potency [19] | Potency [2] | Potency [3] | Potency [4] | outcome [20] | Potency [5] | Potency [7] | outcome [8] | Potency [9] | outcome [10] | outcome [11] | outcome [12] | Potency [13] | Potency [14] | activity change, positive = activation [15] 6.59% | outcome [16] | Potency [17] | outcome [18]

CC1=CCC(C(C)C)=CC1
inactive: Potency [19] | Potency [2] | Potency [3] | Potency [4] | outcome [20] | Potency [5] | outcome [6] | outcome [10] | outcome [11] | Potency [13] | outcome [16] | Potency [17] | outcome [18]
